Active and inactive are the calls of the source. Unless noted, the rule behind the calls is not given here.

Experiment [1] concerns Wnt5a (protein binding on small-molecule microarray). As to the kind of experiment: small molecules binding Wnt5a protein – biophysical, small-molecule microarray, 635/667 nm fluorescence, primary screen (AID 1142).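 Note: fluorescence read at 667 nm with signal to noise per printed feature.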 Conditions: 635 nm fluorescence, higher = more signal.
Experiment [2] in a line: ATP-based viability of Huh7 replicon cells – cell-based, CellTiter-Glo luminescence, basal, 48 h, cytotoxicity control for HCV replication inhibitor project, primary screen (AID 1143).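 Note: Huh7 hepatoma cells carrying a hepatitis C replication reporter with no stimulus; test concentration not given here.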 Conditions: higher = more signal, called active from +8 up or from −8 down. In general terms: In antiviral work, replicon cells carry a viral genome segment that copies itself.
A short description of experiment [3]: Pseudomonas biofilm growth suppression – PAO1 strain, BacTiter-Glo luminescence, LB-PBS, primary screen (AID 1144). Conditions: P. aeruginosa PAO1 biofilm, 12 h, higher = more signal.
Experiment [4] can be described thus: basal CRE-LacZ reporter activity in PC12 – cell-based, unstimulated, primary screen (AID 1145). Conditions: no forskolin, luminescence, 4.5 h, higher = more signal, called active from +8 up or from −8 down.
The nature of experiment [5]: forskolin-driven CRE-LacZ activity in PC12 – cell-based, CRE-LacZ reporter, forskolin-stimulated, primary screen (AID 1146).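 Note: PC12 cells with 6xCRE LacZ reporter stimulated by forskolin 10 µM; beta-galactosidase reporter signal reflecting CREB driven transcription.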 The conditions noted are these: luminescence, 4.5 h, higher = more signal, called active from +8 up or from −8 down.
Experiment [6] deals with Streptavidin (Streptomyces avidinii) (UniProt P22629). Kind of experiment: compounds binding control protein streptavidin – biophysical, small-molecule microarray, 635/667 nm fluorescence, artefact control for SMM compound annotation, primary screen (AID 1147).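 Note: signal reflects streptavidin binding to arrayed compounds as a control protein.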 Conditions: higher = more signal.
Streptavidin (Streptomyces avidinii), sequence (P22629 whole entry, looked up): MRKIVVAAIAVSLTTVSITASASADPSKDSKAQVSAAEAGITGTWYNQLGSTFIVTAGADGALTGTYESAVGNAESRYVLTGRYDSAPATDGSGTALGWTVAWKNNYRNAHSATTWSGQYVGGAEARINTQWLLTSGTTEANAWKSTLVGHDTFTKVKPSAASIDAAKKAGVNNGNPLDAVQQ
Experiment [7] in a line: probe aInhba binding on compound microarray – biochemical, small-molecule microarray, 635/667 nm fluorescence, primary screen (AID 1148).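 Note: score merges 667nm spot fluorescence with signal-to-noise for antibody binding to printed compounds.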 The conditions noted are these: higher = more signal.
Experiment [8] concerns the target Torsin-1A (Homo sapiens) (UniProt O14656). Kind of experiment: TOR1A wild-type binding on microarray – cell lysate, small-molecule microarray, lysate, 635/667 nm, primary screen (AID 1149). The conditions noted are these: COS7 hTOR1A-WT lysate, 635 nm fluorescence, higher = more signal.
Experiment [9] has the same target. Kind of experiment: torsin A mutant lysate binding on microarrays – cell lysate, small-molecule microarray, COS7 lysate, 635/667 nm fluorescence, primary screen (AID 1150).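 Note: score pools 667 nm emission and signal to noise measuring lysate protein binding.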 The conditions noted are these: COS7 hTOR1A mutant lysate, 635 nm fluorescence, higher = more signal.
For experiment [10], the system named is Sonic hedgehog protein (Shh). As to the kind of experiment: Sonic hedgehog microarray binding compounds – biochemical, small-molecule microarray, 635/667 nm fluorescence, primary screen (AID 1151).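 Note: Shh protein binding to compounds spotted on small-molecule microarray slides; score combines spot fluorescence intensity with signal-to-noise across triplicate slides.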 Conditions: 635 nm fluorescence, higher = more signal.
Experiment [11] is described as follows: optical density shifts of acrAB sulA E. coli – strain DRC41, OD650, 48 h, E. coli filamentation inducer project, primary screen (AID 1152).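 Note: E. coli MC1000 strain DRC41 lacking acrAB efflux pump and sulA.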 The conditions noted are these: higher = more signal, called active from +8 up or from −8 down.
Experiment [12] is described as follows: probe aLefty1 binding on compound microarray – biochemical, small-molecule microarray, 635/667 nm fluorescence, primary screen (AID 1153).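 Note: score merges spot fluorescence with signal-to-noise ratio from the scanned slide images.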 The conditions noted are these: higher = more signal.
Experiment [13] can be described thus: plasmodial surface anion channel blockers, osmotic lysis – cell-based, P. falciparum Indochina, OD700, 1 h, primary screen (AID 1154). Conditions: P. falciparum Indochina infected RBC osmotic lysis, higher = more signal, called active from +8 up or from −8 down.
A short description of experiment [14]: plasmodial surface anion channel blockers, osmotic lysis – cell-based, P. falciparum Indochina, OD700, 2 h, primary screen (AID 1155).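 Note: lysis reports solute entry through the parasite surface anion channel PSAC.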 Conditions: P. falciparum Indochina infected erythrocytes, higher = more signal, called active from +8 up or from −8 down.
The nature of experiment [15]: changes in parasitized red cell lysis, either direction – P. falciparum Indochina, OD700, 3 h, PSAC antagonist project, primary screen (AID 1156). Conditions: P. falciparum-infected erythrocytes, osmotic lysis, higher = more signal, called active from +8 up or from −8 down.
A short description of experiment [16]: plasmodial surface anion channel blockers, osmotic lysis – cell-based, P. falciparum Indochina, OD700, 18 h, primary screen (AID 1157). The conditions noted are these: P. falciparum Indochina infected erythrocytes, osmotic lysis OD700, 18 h; higher = more signal, called active from +8 up or from −8 down.
Experiment [17] can be described thus: S6 kinase pathway phospho-S6 level changes – cell-based, A549, cytoblot, luminescence, serum-stimulated, primary screen (AID 1158).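 Note: serum-stimulated A549 lung adenocarcinoma cells; signal is phosphorylated S6 detected by cytoblot immunostaining with HRP secondary.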 Conditions: 5 h, higher = more signal.
In experiment [18] the target is NADPH oxidase 2 (Homo sapiens) (UniProt P04839). As to the kind of experiment: compounds shifting NOX2 Amplex Red fluorescence – cell-based, HEK293-NOX2, PMA-stimulated, NOX inhibitor project, primary screen (AID 1159). Note: test concentration not given here. Conditions: 45 min, higher = more signal, called active from +8 up or from −8 down.
NADPH oxidase 2 (Homo sapiens), sequence (P04839 whole entry, looked up): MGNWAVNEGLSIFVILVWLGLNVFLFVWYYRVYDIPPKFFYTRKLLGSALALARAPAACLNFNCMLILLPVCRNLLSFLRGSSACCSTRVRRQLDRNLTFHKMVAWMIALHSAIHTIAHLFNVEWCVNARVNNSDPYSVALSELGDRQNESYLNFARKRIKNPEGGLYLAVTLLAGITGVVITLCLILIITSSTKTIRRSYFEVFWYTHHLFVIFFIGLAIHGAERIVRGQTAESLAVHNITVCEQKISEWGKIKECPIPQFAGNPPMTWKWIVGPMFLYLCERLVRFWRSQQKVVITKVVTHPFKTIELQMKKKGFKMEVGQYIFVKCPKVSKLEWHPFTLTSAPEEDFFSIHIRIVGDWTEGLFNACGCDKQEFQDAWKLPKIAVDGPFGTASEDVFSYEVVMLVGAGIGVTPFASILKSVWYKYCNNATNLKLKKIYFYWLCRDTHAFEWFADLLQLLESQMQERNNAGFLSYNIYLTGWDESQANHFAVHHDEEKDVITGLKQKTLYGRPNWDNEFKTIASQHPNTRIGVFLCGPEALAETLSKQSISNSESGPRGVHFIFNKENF
In experiment [19] the target is NADPH oxidase 4 (Homo sapiens) (UniProt Q9NPH5). Kind of experiment: compounds shifting NOX4 Amplex Red fluorescence – cell-based, HEK293-NOX4, tetracycline-induced, NOX inhibitor project, primary screen (AID 1160). Conditions: HEK293-NOX4, Amplex Red H2O2 fluorescence, 45 min; higher = more signal, called active from +8 up or from −8 down.
NADPH oxidase 4 (Homo sapiens), sequence (Q9NPH5 whole entry, looked up): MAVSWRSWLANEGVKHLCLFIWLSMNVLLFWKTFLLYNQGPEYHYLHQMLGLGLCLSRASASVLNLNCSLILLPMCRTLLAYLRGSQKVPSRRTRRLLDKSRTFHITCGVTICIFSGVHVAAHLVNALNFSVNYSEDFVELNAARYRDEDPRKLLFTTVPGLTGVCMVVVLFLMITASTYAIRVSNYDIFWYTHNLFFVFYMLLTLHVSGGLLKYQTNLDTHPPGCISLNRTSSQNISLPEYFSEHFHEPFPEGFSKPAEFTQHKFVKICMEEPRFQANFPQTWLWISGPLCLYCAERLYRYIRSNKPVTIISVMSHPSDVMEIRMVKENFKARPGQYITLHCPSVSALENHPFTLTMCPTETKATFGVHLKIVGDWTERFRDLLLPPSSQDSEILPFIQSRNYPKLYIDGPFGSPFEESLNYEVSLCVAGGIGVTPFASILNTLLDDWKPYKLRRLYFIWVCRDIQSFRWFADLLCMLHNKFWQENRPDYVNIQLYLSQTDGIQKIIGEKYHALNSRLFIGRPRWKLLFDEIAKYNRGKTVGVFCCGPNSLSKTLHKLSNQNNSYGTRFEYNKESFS
Experiment [20] addresses NADPH oxidase 5 (Homo sapiens) (UniProt Q96PH1). Kind of experiment: compounds shifting NOX5 Amplex Red fluorescence – cell-based, HEK293-NOX5, NOX inhibitor project, primary screen (AID 1161). Conditions: HEK293-NOX5, ionomycin, 45 min, higher = more signal.

NADPH oxidase 5 (Homo sapiens), sequence (Q96PH1 whole entry, looked up): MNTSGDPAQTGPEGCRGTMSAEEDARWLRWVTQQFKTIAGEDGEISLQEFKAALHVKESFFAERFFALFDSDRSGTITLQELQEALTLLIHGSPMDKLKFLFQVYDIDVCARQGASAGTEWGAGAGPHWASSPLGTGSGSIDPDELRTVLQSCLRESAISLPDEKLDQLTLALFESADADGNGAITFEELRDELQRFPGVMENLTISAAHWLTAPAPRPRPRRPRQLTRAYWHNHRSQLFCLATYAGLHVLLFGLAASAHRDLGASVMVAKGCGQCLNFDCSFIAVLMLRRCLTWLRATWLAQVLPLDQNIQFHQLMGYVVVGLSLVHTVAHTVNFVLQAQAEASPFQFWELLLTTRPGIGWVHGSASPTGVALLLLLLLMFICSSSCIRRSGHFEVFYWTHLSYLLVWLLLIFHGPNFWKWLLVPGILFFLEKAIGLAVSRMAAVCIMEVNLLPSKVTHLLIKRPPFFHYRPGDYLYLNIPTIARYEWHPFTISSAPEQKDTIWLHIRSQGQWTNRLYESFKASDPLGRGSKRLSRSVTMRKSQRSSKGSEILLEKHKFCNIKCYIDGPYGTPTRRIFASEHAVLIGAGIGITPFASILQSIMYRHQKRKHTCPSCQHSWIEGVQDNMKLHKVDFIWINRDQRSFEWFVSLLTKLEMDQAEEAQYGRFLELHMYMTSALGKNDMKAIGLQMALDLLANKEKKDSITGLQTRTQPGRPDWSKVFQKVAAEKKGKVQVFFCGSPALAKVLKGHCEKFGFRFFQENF
Torsin-1A (Homo sapiens), sequence (O14656 whole entry, looked up): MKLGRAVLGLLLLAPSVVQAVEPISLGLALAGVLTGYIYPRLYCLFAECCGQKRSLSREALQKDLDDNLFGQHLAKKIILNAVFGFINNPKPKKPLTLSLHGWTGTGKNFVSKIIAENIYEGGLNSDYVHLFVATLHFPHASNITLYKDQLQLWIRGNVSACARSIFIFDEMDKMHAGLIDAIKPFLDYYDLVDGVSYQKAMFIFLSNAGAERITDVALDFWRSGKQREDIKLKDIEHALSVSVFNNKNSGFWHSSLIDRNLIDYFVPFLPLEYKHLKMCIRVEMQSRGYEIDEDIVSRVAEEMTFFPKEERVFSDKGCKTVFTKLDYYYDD

As for `CCOC(=O)[C@H](Cc1ccccc1)NC(=O)CCC1CC(OC(=O)NCc2ccc3c(c2)OCO3)CC2(CCCC(COC(=O)NCc3cccc(C(F)(F)F)c3)O2)O1` (stereo not given in full), the composite z-score in [1] is -0.0271; in experiment [6], 0.0284; in experiment [7], 0.0448; in the experiment with Torsin-1A (Homo sapiens) [8] it was 0.0337; in the experiment with Torsin-1A (Homo sapiens) [9] it was 0.134; in experiment [10], 1.17. This compound showed a composite z-score in experiment [12] of 0.138. Besides, the z-score in experiment [2] was -2.72 (inactive); in [3] it was -0.518 (inactive); in [4], -0.618 (inactive); in experiment [5] it was -0.0205 (inactive); in experiment [11], -0.667 (inactive); in experiment [13] it was -0.272 (inactive). For the same compound, the z-score in experiment [14] is -1.05 (inactive); in experiment [15], -0.106 (inactive); in [16], -1.37 (inactive); in [17], 2.74; in experiment [18], -0.661 (inactive); in [19], -1.35 (inactive). Also, the z-score in experiment [20] is -0.999.
`CO[C@H]1COC(=O)CC=C[C@H](C)[C@@H](NS(=O)(=O)c2ccc(C)cc2)COC(=O)CC=C[C@@H]1C`: the composite z-score in experiment [1] is 0.0341; in experiment [6] it was -0.0767; in [7] it was -0.127; with Torsin-1A (Homo sapiens) [8], 0.693; with Torsin-1A (Homo sapiens) [9], 0.722; in experiment [10], 0.936. Moreover, the composite z-score in experiment [12] is -0.194. In addition, the z-score was -1.82 (inactive) in experiment [2]; -0.63 (inactive) in experiment [3]; -0.971 (inactive) in experiment [4]; -0.562 (inactive) in experiment [5]; -1.05 (inactive) in [11]; 0.0723 (inactive) in [13]. In addition, the z-score in experiment [14] is -1.13 (inactive); in [15], 0.157 (inactive); in [16] it was -0.592 (inactive); in [17], 5.19; in [18], 0.0288 (inactive); in experiment [19], 0.256 (inactive). For the same compound, the z-score in [20] was determined as 0.622.
Regarding `C=C(CCCC)C(=O)CC[C@@H](OC(C)=O)c1cccc(OCCO)c1`, the composite z-score in experiment [1] was 0.0837; in experiment [6], -0.543; in experiment [7], -0.21; with Torsin-1A (Homo sapiens) [8], 1.29; with Torsin-1A (Homo sapiens) [9] it was 0.594; in experiment [10], 1.56. Also, the composite z-score in [12] is -0.101. The z-score in [2] is -7.53 (inactive); in [3] it was -0.0381 (inactive); in experiment [4], 9.03 (active); in experiment [5], 2.58 (inactive); in experiment [11], -0.462 (inactive); in experiment [13], 2.82 (inactive). For the same compound, the z-score in experiment [14] is 1.81 (inactive); in experiment [15], -1.27 (inactive); in [16], 0.822 (inactive); in [17], 0.0149; in [18] it was -1.14 (inactive); in experiment [19], -1.3 (inactive). Moreover, the z-score in experiment [20] is -3.02.
Consider `NC(=O)NCC#Cc1ccc2c(c1)[C@]1(C(=O)N2)[C@H](c2ccc(O)cc2)N2[C@H](c3ccccc3)[C@H](c3ccccc3)OC(=O)[C@H]2[C@@H]1C(=O)N1CCCCCCC1`, for which the composite z-score was 0.2 in experiment [1]; 0.393 in [6]; 1.23 in experiment [7]; -0.067 with Torsin-1A (Homo sapiens) [8]; 0.609 with Torsin-1A (Homo sapiens) [9]; 1.06 in [10]. In experiment [12], the composite z-score turned out to be 2.04. The z-score in experiment [2] is -0.502 (inactive); in [3], -0.75 (inactive); in [4], -0.231 (inactive); in experiment [5] it was -0.674 (inactive); in [11], -0.403 (inactive); in [13] it was 0.578 (inactive). The z-score in experiment [14] was -0.175 (inactive); in experiment [15] it was 0.35 (inactive); in experiment [16], 0.197 (inactive); in [17], 0.0459; in [18], 1.71 (inactive); in [19], 0.802 (inactive). In [20], the z-score was determined as 1.2.
Take `O=C1C2=CC[C@H]3C(=O)N(Cc4ccc5c(c4)OCO5)C(=O)[C@H]3[C@H]2[C@H](O)[C@@H]2O[C@H]12`: the composite z-score in experiment [1] is -0.0194; in [6], 0.57; in [7], -0.0933; with Torsin-1A (Homo sapiens) [8], 0.475; in the experiment with Torsin-1A (Homo sapiens) [9], 0.677; in experiment [10], 0.495. Further, the composite z-score in experiment [12] was -0.0464. Besides, the z-score in [2] is 0.279 (inactive); in experiment [3], -0.0992 (inactive); in [4], -0.385 (inactive); in experiment [5], -0.454 (inactive); in [11], 0.0561 (inactive); in [13], -1 (inactive). Besides, the z-score in experiment [14] was -0.507 (inactive); in experiment [15], -0.906 (inactive); in [16], 0.0094 (inactive); in experiment [17], 0.116; in experiment [18], -0.382 (inactive); in [19] it was -0.111 (inactive). Moreover, in experiment [20], the z-score amounted to 0.104.
Turning to `C#C[C@@H]1Oc2ccccc2S(=O)(=O)N2CCC[C@H]12`, the composite z-score in experiment [1] is 0.0869; in [6], 0.261; in experiment [7] it was -0.154; with Torsin-1A (Homo sapiens) [8] it was -0.0705; with Torsin-1A (Homo sapiens) [9], 0.0535; in [10], 0.101. For the same compound, the composite z-score in [12] was 0.149. The z-score in [2] was 0.299 (inactive); in experiment [3], 0.405 (inactive); in experiment [4] it was 1.58 (inactive); in experiment [5], 0.14 (inactive); in experiment [11] it was -1.16 (inactive); in experiment [13] it was 0.217 (inactive). Further, the z-score in [14] was 0.676 (inactive); in [15], -0.0722 (inactive); in [16], 0.107 (inactive); in experiment [17], -0.222; in experiment [18], 0.0921 (inactive); in experiment [19] it was -1.48 (inactive). The z-score in experiment [20] is -0.194.
`[N-]=[N+]=NCc1ccccc1C[C@]1(C(=O)NCc2ccccc2)N=C(c2ccc(OCCCO)cc2)O[C@H]1c1ccccc1N=[N+]=[N-]`: the composite z-score is 0.729 in experiment [1]; 0.83 in experiment [6]; -0.287 in experiment [7]; -0.0818 with Torsin-1A (Homo sapiens) [8]; 0.334 in the experiment with Torsin-1A (Homo sapiens) [9]; -0.46 in [10]. The composite z-score in [12] was -0.7. Besides, the z-score is -4.38 (inactive) in [2]; -0.144 (inactive) in experiment [3]; 0.493 (inactive) in experiment [4]; -0.951 (inactive) in experiment [5]; 0.0901 (inactive) in experiment [11]; 30.6 (active) in experiment [13]. Also, the z-score in experiment [14] is 30.6 (active); in [15], 2.72 (inactive); in experiment [16] it was 3.32 (inactive); in [17] it was -0.275; in [18], -0.349 (inactive); in [19], -0.15 (inactive). Also, the z-score in experiment [20] was -1.66.
As for `CCOC(=O)[C@H](CC(C)C)NC(=O)CCC1CC(OC(=O)NCc2cccc3ccccc23)CC2(CCCC(COC(=O)NCCN3CCOCC3)O2)O1` (stereo not given in full), the composite z-score is 0.201 in experiment [1]; 0.308 in [6]; -0.0494 in experiment [7]; 0.0423 in the experiment with Torsin-1A (Homo sapiens) [8]; 0.765 with Torsin-1A (Homo sapiens) [9]; 0.717 in [10]. Further, the composite z-score in experiment [12] is -0.275. In addition, the z-score is -0.293 (inactive) in [2]; -0.677 (inactive) in experiment [3]; -0.164 (inactive) in experiment [4]; 1.14 (inactive) in [5]; -2.17 (inactive) in [11]; -0.839 (inactive) in experiment [13]. Further, the z-score in [14] is -0.655 (inactive); in experiment [15] it was -2.08 (inactive); in experiment [16], -0.709 (inactive); in experiment [17] it was 0.0369; in experiment [18] it was 0.428 (inactive); in experiment [19] it was 0.647 (inactive). In experiment [20], the z-score is -0.0177.

The record behind these values is PubChem BioAssay.
